Over roughly 33,000 sequences, “E-score (-0.5 to 0.5)” has its median near -0.013; the highest 2% begin near 0.3. What follows is part of a selection rich in the highest values, with near analogues and random picks from the rest.
What follows are sequences tested against T1, Msn1 (UniProt P22148) (assay: PBM E-score (8-mer binding enrichment) (E-score (-0.5 to 0.5)); higher = stronger / more preferred TF binding). Settings: protein concentration: 200 nM; construct: GST-full length.
T1 sequence: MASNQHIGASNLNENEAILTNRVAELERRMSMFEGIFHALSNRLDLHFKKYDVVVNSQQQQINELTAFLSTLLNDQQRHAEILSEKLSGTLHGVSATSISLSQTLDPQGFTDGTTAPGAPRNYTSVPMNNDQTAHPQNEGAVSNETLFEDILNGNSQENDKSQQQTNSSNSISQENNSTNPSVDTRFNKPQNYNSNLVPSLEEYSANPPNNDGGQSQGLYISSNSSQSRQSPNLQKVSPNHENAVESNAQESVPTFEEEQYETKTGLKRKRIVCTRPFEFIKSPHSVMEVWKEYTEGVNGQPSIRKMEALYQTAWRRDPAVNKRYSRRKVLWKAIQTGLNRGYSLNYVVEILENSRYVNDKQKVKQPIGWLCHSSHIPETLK
Procedure: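 Universal 'all 10-mer' protein binding microarrays (Agilent AMADID 015681) probed with GST-tagged S. cerevisiae TFs (full-length or DBD) made by in vitro transcription/translation (PURExpress), about 100-200 nM. Bound TF was detected with fluorescent anti-GST. Each ungapped 8-mer (which stands for itself and its reverse complement) is scored by the PBM enrichment score (E-score), a modified Wilcoxon-Mann-Whitney statistic from -0.5 to +0.5, computed with the Universal PBM Analysis Suite. Scale: above 0.35 generally sequence-specific binding.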

| Sequence | PBM E-score |
| --- | --- |
| CGAGGACC | -0.14 |
| CGTTGTGC | 0.114 |
| GCCGGTAA | 0.146 |
| CGTGACAA | 0.309 |
| CATGGAGA | -0.00044 |
| CTTGTTCA | -0.0388 |
| AGGGACAA | 0.487 |
| GAAAGTGC | -0.0805 |
| AGCACCAA | 0.0195 |
| ATATGACC | -0.0751 |
| CGACATGA | 0.207 |
| ACACTTGG | -0.0164 |
| AACATAAC | 0.0281 |
| AATCAAAA | 0.089 |
| AGCGCAGC | -0.115 |
| ATTGTGTA | 0.14 |
| CCTGCGGA | 0.00937 |
| TAATGTCA | 0.259 |
| CATGTATA | 0.141 |
| CCGAGACA | 0.319 |
| AAGACATA | 0.382 |
| CAAGATCC | 0.0979 |
| AGACTTTA | 0.0848 |
| CCTGGACA | 0.417 |
| CCAAATGA | 0.05 |

| Sequence | PBM E-score |
| --- | --- |
| GTGAGGCA | -0.0279 |
| AGAGTAAA | -0.0814 |
| ACCTTCTG | -0.0438 |
| CGAATCGA | 0.213 |
| TATAGACA | 0.405 |
| GCAGACAA | 0.341 |
| CCAAATCG | -0.101 |
| CGATGACG | -0.158 |
| CGATATCG | 0.0659 |
| GTACAAAA | 0.416 |
| CGGACCAA | 0.256 |
| CAAAATGG | 0.133 |
| AGGTCCCA | -0.081 |
| AACAAACC | 0.155 |
| GTCCCACA | 0.319 |
| CCTGGACG | -0.182 |
| CCTGCTAC | 0.017 |
| ACTGTTAC | -0.0545 |
| AAAGACCG | 0.0194 |
| TAGGGTGA | -0.1 |
| CAATGTCG | 0.323 |
| TAAAGACA | 0.356 |
| CCAAATAC | -0.058 |
| TAGTTGCA | 0.0158 |
| CAGCACAG | 0.00522 |

| Sequence | PBM E-score |
| --- | --- |
| CCGTTGTA | 0.187 |
| GGCCGAAC | -0.239 |
| ATGCGTTA | -0.0377 |
| GGAACCCC | -0.334 |
| TTCGACAA | 0.191 |
| GCTTATAA | -0.0204 |
| GACAAGCA | 0.278 |
| TATTTTGA | 0.033 |
| CGGCAGCC | -0.118 |
| AAGACAGA | 0.216 |
| GCAAATTA | -0.0115 |
| CCTTTTAC | 0.0837 |
| TCGGACCA | 0.12 |
| CTGGCCAA | -0.0295 |
| ATTGTCAA | 0.12 |
| AATATTAG | 0.131 |
| ATCCCGAT | 0.125 |
| CGACCGCG | -0.0918 |
| ACAAACGA | 0.331 |
| ACTGTCCA | 0.0386 |
| GGTTAGAC | 0.076 |
| ATGTGACG | -0.223 |
| CCCTCTAC | -0.204 |
| ACTCGTAC | -0.0875 |
| AAGGACTT | 0.347 |

| Sequence | PBM E-score |
| --- | --- |
| TGCGGACA | 0.427 |
| CTATTGTC | 0.288 |
| TATATGCA | 0.102 |
| TAAGATAA | 0.0274 |
| ACCGATAG | 0.0834 |
| ATAATGTA | 0.139 |
| AAGTGTCT | 0.257 |
| AACATTAA | 0.158 |
| CACGGACG | 0.175 |
| GACATGGC | 0.276 |
| AGCCTCCG | -0.213 |
| AGTACATG | 0.266 |
| AAGGACCA | -0.0926 |
| CGGACTTA | 0.215 |
| GCAGGATA | -0.224 |
| CCTGCTTC | -0.172 |
| AGACACAG | 0.131 |
| AGTGGACG | 0.212 |
| CTGAGAAG | -0.24 |
| ATTGGTAA | 0.00511 |
| GTAGACAA | 0.309 |
| CATCAGTA | 0.0122 |
| TCTTTCCA | -0.0394 |
| CTGTCCGC | 0.114 |
| AACTGCCC | -0.105 |

| Sequence | PBM E-score |
| --- | --- |
| GTCCTTAA | 0.433 |
| GAGGACAC | 0.398 |
| ATATTCGG | 0.11 |
| ATTAGTCC | 0.349 |
| CCTTAATC | -0.105 |
| AGCTCCAT | -0.251 |
| ACCCGTTA | 0.00896 |
| ATATGACA | 0.304 |
| AAGCCAAG | -0.237 |
| AGTCCGGA | 0.267 |
| AGTCGGAG | -0.189 |
| CCCGGACG | -0.156 |
| CAGCCTAC | -0.125 |
| AACAGACA | 0.295 |
| CCCTTGTC | 0.204 |
| CATTTAAC | 0.188 |
| CGGGCAAG | 0.0918 |
| TACAAAGA | 0.208 |
| GCTGTCCA | 0.159 |
| TGCTGACA | 0.125 |
| CATACAGG | -0.0332 |
| CTGCGATA | 0.0274 |
| GTCCGGGA | 0.336 |
| AACGTCAG | -0.248 |
| AGTATCAA | 0.217 |

| Sequence | PBM E-score |
| --- | --- |
| ATGTACCC | 0.115 |
| AACATGTG | 0.0694 |
| GGTAACTA | 0.18 |
| CAAATTTG | 0.32 |
| AAAAGACG | 0.135 |
| AAGCTCGT | 0.0392 |
| GTACATTA | 0.278 |
| CTGCCCTC | -0.329 |
| CACAAACC | -0.135 |
| GAGGCGCC | -0.178 |
| GAAATGCC | 0.00283 |
| GTGAGAGA | -0.0903 |
| CGTTTGTC | 0.44 |
| CTGTGTCC | 0.439 |
| GAGTGTGC | 0.0104 |
| GCGACAAA | 0.355 |
| AGTCTCAA | -0.0719 |
| TACGGAAA | 0.17 |
| CCTGCAAA | -0.188 |
| AATTTGTC | 0.488 |
| GATACAAC | 0.212 |
| AAATACCA | -0.0306 |
| AAGATGTC | 0.252 |
| AGGGGACC | -0.207 |
| GGGACGAA | 0.187 |

| Sequence | PBM E-score |
| --- | --- |
| GAAAGACA | 0.227 |
| ATCCGAAT | 0.309 |
| AGACAATG | 0.295 |
| GCTGTGCC | 0.00582 |
| TGCAGGAA | 0.0458 |
| GACACGGA | 0.369 |
| CAGTGTCC | 0.348 |
| ATACATAC | -0.0367 |
| GTAGGATA | -0.0803 |
| GTGGACGA | 0.18 |
| CCTCAAGC | -0.277 |
| ATAAGACA | 0.264 |
| ACAAGTCA | 0.0996 |
| GGAGTTAA | 0.0335 |
| GACATTGA | 0.386 |
| CGCGACAG | -0.00106 |
| CCTCTCGA | -0.12 |
| GACATACA | 0.414 |
| TGAGGCCA | -0.117 |
| CGACGACA | 0.17 |
| GACAAAGA | 0.404 |
| GGTCGGTA | 0.0288 |
| GTCCAAAA | 0.318 |
| CTGAGACA | 0.319 |
| GATGGAGC | -0.185 |

| Sequence | PBM E-score |
| --- | --- |
| ATGGAGCG | -0.0801 |
| GGGGACAC | 0.28 |
| ATATCTGA | 0.112 |
| TTAGACAA | 0.394 |
| CTTTTGTC | 0.455 |
| GGCAGCGA | -0.245 |
| GACAAGAA | 0.374 |
| CTTATGTA | 0.124 |
| GGGTTAGA | -0.178 |
| GCATTGAA | -0.0579 |
| TGGGACCA | -0.117 |
| CGACATTA | 0.386 |
| ATGTCCAA | 0.485 |
| CTGGGGTC | -0.217 |
| TATTGTGA | 0.0467 |
| ACGTTGTC | 0.119 |
| CTTGTCAA | 0.162 |
| GCCTGACC | -0.234 |
| GGACATTA | 0.489 |
| CTTGGGCC | -0.266 |
| CGGGAGGA | -0.0135 |
| ACCATGTC | 0.218 |
| CTTGTACA | 0.311 |
| ACTGGTTC | -0.0366 |
| GAGTACAA | 0.262 |

| Sequence | PBM E-score |
| --- | --- |
| CCACACGA | 0.00165 |
| CAGTTTAC | -0.0477 |
| CGCTTGTC | 0.345 |
| GACCTATC | 0.0973 |
| ATCCTAAC | 0.0664 |
| AGGTCTCG | -0.156 |
| AAACCGCT | -0.0604 |
| AAGTGCGC | -0.108 |
| ACGGGCAG | -0.0886 |
| AGATGCGA | 0.0645 |
| CGTCATAA | 0.122 |
| ACTTCCCT | -0.185 |
| ACAATCTA | 0.0825 |
| GGTGACAA | 0.322 |
| GATGTCCA | 0.458 |
| CGTAAGTA | 0.0282 |
| CGTATGTC | 0.359 |
| GCGTCTGA | -0.101 |
| CCACAACC | -0.0582 |
